# Data as given in PubChem BioAssay (NCATS).
# A structure can be active in one record and inactive in another. The source made the active and inactive calls. The call rests on the fitted dose curve; in most records, active means well fitted cell-killing curve with a large enough effect; inconclusive means small, poorly fitted or top-dose-only effect, or effect the other way; inactive means flat fitted curve, though single readings scatter.
# Assay: MultiTox-Fluor Cytotoxicity Assay - LYMP1-003 - Dead Cells (AID 961); further: nearly all actives have a fitted effect of over 70% in size
# Settings: LYMP1-003 lymphoblastoid cells, dead-cell protease fluorescence; series mostly up to 92.2 µM
# From the text: NIH Chemical Genomics Center [NCGC]
# NIH Molecular Libraries Screening Centers Network [MLSCN]
# National Institutes of Environmental Health Sciences [NIEHS]
# National Toxicology Program [NTP]
# We have developed a 1536-well cell-based assay for quantitative high throughput screening (qHTS) against a number of cell lines to determine in vitro cytotoxicity of small molecules. This particular assay uses a human lymphoblastoid cell line (LYMP1-003) purchased from Coriell Institute.
# NCGC Assay Protocol Summary:
# The MultiTox-Fluor Cytotoxicity Assay (Promega) is a homogeneous method to simultaneously measure the relative number of live and dead cells in culture by detecting changes in cell membrane integrity. There are two fluorogenic peptide substrates in the assay reagent. Viable cells are determined when the cell-permeant substrate (GF-AFC) enters the cell and is cleaved by protease from live cells resulting in liberated fluorophore. This live-cell protease activity restricted to viable cells is proportional to cell number. The dead cells are determined by using fluorogenic cell-impermeant peptide substrate (bis-AAF-R110) which cleaved by dead cell proteases leaking from damaged cell membrane.
# Using the MultiTox-Fluor Cytotoxicity Assay, the relative number of dead cells was measured in the lymphoblastoid cell line with complete culture medium following compound treatment for 16 hours. The assay was performed in opaque black Kalypsys 1536-well plates. In the screen, tetraoctylammonium bromide was used as positive control. Library compounds were measured for their ability to cause acute toxicity in the cell line, as reflected by an increase in dead cell protease activity, in a concentration-dependent manner. Data were normalized to the controls for basal activity (DMSO only) and 100% stimulation (15 uM tetraoctylammonium bromide). AC50 values were determined from concentration-response data modeled with the standard Hill equation.
# qHTS protocol for MultiTox-Fluor Cytotoxicity assay
# [Step] [Parameter] [Value] [Description]
# 1. Reagent; 5 uL; 2500 lymphoblastoid cells/well
# 2. Time; 5 hr; 37 C incubation
# 4. Controls; 23 nL; Tetraoctylammonium bromide 6.4pM to 92 uM
# 5. Time; 16 hr; 37 C incubation
# 6. Reagent; 5 uL; MuliTox-Fluor Assay reagent
# 7. Time; 60 min; Room Temperature
# 8. Detection; dead-cell fluorescence (Ex/Em=485/520); EnVision plate reader
# Keywords: cytotoxicity, lymphoblastoid cell line, fluorescence, NTPHTS, NTPHTS_NCGC, NIEHS, EPA, DSSTox, MLSMR, MLSCN, NIH Roadmap, qHTS, NCGC
# Potency means the concentration at half of the fitted maximal effect.
row,Structure (SMILES),Potency
1,O=C(CCl)c1ccc(Cl)cc1Cl,10 µM (active)
2,CNC(=O)Oc1cccc2ccccc12,inactive
3,CN(C)c1ccc(C(=C2C=CC(=[N+](C)C)C=C2)c2ccc(N(C)C)cc2)cc1,10 µM (active)
4,COC(=O)C1=C(C)NC(C)=C(C(=O)OC)C1c1ccccc1[N+](=O)[O-],50.1 µM (active)
5,CCCCCCCCCCCC[N+](C)(C)CCOc1ccccc1,12.6 µM (active)
6,CN(C)C(=S)SSC(=S)N(C)C,12.6 µM (active)
7,C[C@@H]1C[C@@H]([C@H](O)CC2CC(=O)NC(=O)C2)C(=O)[C@@H](C)C1,50.1 µM (active) and inactive
8,CC[n+]1c(-c2ccccc2)c2cc(N)ccc2c2ccc(N)cc21,39.8 µM (active)
9,Oc1c(Br)cc(Br)cc1Br,inactive
10,CCCCCCCCCCCCCCCC[n+]1ccccc1,20 µM (active)
